Rows were chosen to be rich in hits. Some 17% of all compounds tested hit in one or more screens of this group.
ClpP mod = qHTS Assay for Activators of ClpP | ATP-dependent Clp protease proteolytic subunit (Bacillus subtilis (strain 168)), P80244 | purified B. subtilis ClpP, FRET peptide cleavage, 20 min | Potency, µM (series often up to 57.5 µM) | 340,000 compounds, 1.9% hits; active = well fitted falling curve with a large enough effect; inconclusive = small, poorly fitted or top-dose-only effect; inactive = no such curve, though single readings can be large or run the other way; also: the source files actives as falling curves though it sought activators and does not explain the sign; nearly all actives have a fitted effect of over 65% in size
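Buffer: 100 mM Tris/HCl pH8, 100 mM KCl, 0.05% low protease BSA, 2.5% glycerol, 0.01% Tween-20. ClpP 10 microg/mL final; 20 min RT; delta FRET normalized to ADEP and DMSO controls.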
TDP1 inh = qHTS Assay for Inhibitors of Tyrosyl-DNA Phosphodiesterase (TDP1); recombinant TDP1, AlphaScreen DNA substrate cleavage; 350,000 compounds, 0.28% hits; Potency, µM (doses to about 130 µM), actives largely listed as inhibitors; also: nearly all actives have a fitted effect of over 40% in size
Target sequence (Q9NUW8 whole entry, looked up): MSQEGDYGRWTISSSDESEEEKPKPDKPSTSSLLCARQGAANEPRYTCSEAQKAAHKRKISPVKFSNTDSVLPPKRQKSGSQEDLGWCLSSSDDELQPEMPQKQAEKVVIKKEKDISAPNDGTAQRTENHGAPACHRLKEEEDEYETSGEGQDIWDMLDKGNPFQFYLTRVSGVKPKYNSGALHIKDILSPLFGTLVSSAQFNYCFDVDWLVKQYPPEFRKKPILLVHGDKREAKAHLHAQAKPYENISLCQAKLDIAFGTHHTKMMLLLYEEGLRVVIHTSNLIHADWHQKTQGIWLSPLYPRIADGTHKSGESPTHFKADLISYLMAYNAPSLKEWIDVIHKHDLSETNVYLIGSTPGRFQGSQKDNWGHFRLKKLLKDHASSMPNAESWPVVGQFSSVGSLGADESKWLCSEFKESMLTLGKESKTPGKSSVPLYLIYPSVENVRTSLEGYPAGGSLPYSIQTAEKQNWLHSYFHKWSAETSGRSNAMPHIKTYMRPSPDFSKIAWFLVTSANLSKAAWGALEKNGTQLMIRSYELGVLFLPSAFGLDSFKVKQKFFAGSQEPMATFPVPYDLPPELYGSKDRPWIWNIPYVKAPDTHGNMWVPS
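E. coli-derived human Tdp1, 1 nM final. Cpd preinc 15 min RT; substrate 15 nM final, 5 min RT; AS bead mix 10 ug/ml final, 10 min RT. Signal loss = tyrosine-FITC cleavage. No-enzyme wells = max signal.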
DT40 TDP1 no CPT = qHTS for Inhibitors of human tyrosyl-DNA phosphodiesterase 1 (TDP1): qHTS in cells in absence of CPT. DT40 Tdp1-/- hTDP1 cells, no CPT, ATP luminescence, 48 h. Potency, µM (series often up to 46.2 µM), most hits filed as inhibitors. 420,000 compounds, 15% hits. AID 686978, 2013; also: nearly all actives have a fitted effect of over 55% in size
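Chicken DT40 Tdp1-/- cells stably complemented with human TDP1 were seeded at 400 cells/well with DMSO in place of 20 nM camptothecin. After compound pinning, cells grew at least 48 hr at 37 °C; viability read by CellTiter-Glo luminescence.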
DT40 TDP1 CPT = qHTS for Inhibitors of human tyrosyl-DNA phosphodiesterase 1 (TDP1): qHTS in cells in presence of CPT | 420,000 compounds, 12% hits | AID 686979, 2013 | chicken DT40 Tdp1-/-;hTDP1 cells + 20 nM CPT, ATP luminescence, 48 h | Potency, µM (titrated, usually from 46.2 µM), actives largely listed as inhibitors; also: nearly all actives have a fitted effect of over 55% in size
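Chicken DT40 Tdp1-/- cells complemented with human TDP1, 400 cells/well, exposed to compounds plus 20 nM camptothecin for at least 48 h at 37 C; viability read as ATP content by CellTiter-Glo luminescence.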
Large screens that a line does not name were inactive. Unless noted, calls follow the shape of the dose curve; as a rule, active = well fitted curve in the direction sought with a large enough effect; inconclusive = small, poorly fitted or top-dose-only effect, or another doubt; inactive = no such curve, though single readings can be large; an effect the other way counts as inactive or inconclusive.

CCC(=O)N1CCc2cc(S(=O)(=O)CCC(=O)N3CCN(c4ccc(Cl)cc4)CC3)ccc21	DT40 TDP1 no CPT 4.1µM, DT40 TDP1 CPT 8.2µM
O=C(NCCc1ccccc1)c1cc(Sc2ccc(F)cc2F)nc2ccccc12	DT40 TDP1 no CPT inconclusive, DT40 TDP1 CPT inconclusive
COc1ccc(NC(=O)C2(C)Cc3c(-c4ccc(N(C)C)cc4)ccnc3O2)cn1 (centres undefined)	DT40 TDP1 no CPT 9.2µM, DT40 TDP1 CPT 23µM (no result: TDP1 inh)
CC1(C)C(O)CC[C@]2(C)C1CC[C@@]1(C)C2C(=O)C=C2[C@@H]3C[C@@](C)(C(=O)O)CC[C@@]3(C)CCC21C (some centres undefined)	none (no result: ClpP mod)
COc1cccc(/C=C/C(=O)NCCc2ccc(OC)c(OC)c2)c1	ClpP mod inconclusive, DT40 TDP1 no CPT inconclusive, DT40 TDP1 CPT inconclusive
O=C(O)c1n[nH]c2c1CC(C1CCCCC1)CC2 (centres undefined)	none
O=C(O)CCCc1ccc2ccc3cccc4ccc1c2c34	none (no result: ClpP mod, TDP1 inh)
O=C(CSc1nc2ccsc2c(=O)n1Cc1ccccc1Cl)NCc1ccc(F)cc1	DT40 TDP1 no CPT 20.6µM, DT40 TDP1 CPT 16.4µM
CS(=O)(=O)N1CCN(C(=O)NC23CC4CC(CC(C4)C2)C3)CC1	none
COc1ccc(C2/C=C\CC(OCc3ccccc3)CC(=O)N2Cc2cccc(F)c2)cc1 (centres undefined)	DT40 TDP1 no CPT 21µM, DT40 TDP1 CPT 18µM
CC(C)(C)C(=O)NC1CC2CCCC(C1)N2C(=O)Nc1cccc(Cl)c1 (centres undefined)	none
Cc1cc(C)cc(OCCCn2ccnc2)c1	none
CO/N=C(/C(=O)NC1C(=O)N2C(C(=O)O)=C(CSc3nc(=O)c(O)nn3C)CSC12)c1csc(N)n1 (centres undefined)	TDP1 inh 7.08µM, DT40 TDP1 no CPT inconclusive (no result: ClpP mod)
COc1ccc2c(c1)CC(C1(O)C(=O)Nc3ccccc31)C2=O (centres undefined)	none
CCC(C)c1ccccc1NC(=O)COC(=O)c1ccc2c(c1)S(=O)(=O)c1ccccc1C2=O (centres undefined)	ClpP mod 22µM
Cc1ccc(S(=O)(=O)N2CC(O)C[C@H]2C(=O)OCC(=O)c2ccccc2)cc1 (some centres undefined)	none
Cc1ccc(-c2c(NC(=O)C(C)C)n(C)c3ccccc3c2=O)cc1	none (no result: TDP1 inh)
COc1ccc(-c2cn3nc(N4CCC(C(=O)Nc5cc(Cl)ccc5C)CC4)sc3n2)cc1	DT40 TDP1 no CPT inconclusive, DT40 TDP1 CPT inconclusive
COc1cc(OC)cc(-c2cc3nc(C)c(CCC(=O)NCCc4cccc(C)c4)c(C)n3n2)c1	DT40 TDP1 no CPT inconclusive, DT40 TDP1 CPT 16.4µM
O=C(NC1CC1)c1sc2ccccc2c1Cl	none (no result: ClpP mod, TDP1 inh)
Cc1cccc(NC(=O)c2ccc3snnc3c2)c1	none
O=c1c2c([nH]c3ccccc13)CCCC2	DT40 TDP1 no CPT 8.2µM, DT40 TDP1 CPT inconclusive
CCOC(=O)[C@]12CCCC=C1N(CCc1ccc(OC)c(OC)c1)C(=O)[C@H](CC(=O)NCc1ccc(C)o1)C2	DT40 TDP1 no CPT 16.4µM, DT40 TDP1 CPT 13µM (no result: TDP1 inh)
COc1ccc(NC(=O)CN2C(=O)NC3(CCCCC3C)C2=O)cc1OC (centres undefined)	none
COc1ccccc1CNC(=O)[C@H](C)N1C(=O)N2CCc3c([nH]c4ccccc34)[C@@]2(C)C1=O	DT40 TDP1 no CPT 18µM, DT40 TDP1 CPT 29µM (no result: TDP1 inh)
COc1ccccc1COn1c(=O)c(-c2ccco2)[n+]([O-])c2ccccc21	DT40 TDP1 no CPT 18µM, DT40 TDP1 CPT 15µM (no result: TDP1 inh)
Cc1ccc2oc(Nc3nc(-c4ccccc4)cc(=O)[nH]3)nc2c1	DT40 TDP1 no CPT 4.6µM, DT40 TDP1 CPT 3.3µM (no result: ClpP mod)
Cc1cccc(C(=O)N2CCC(c3nc(-c4ccc(S(=O)(=O)N5CCOCC5)cc4)no3)CC2)c1	DT40 TDP1 no CPT 20.6µM, DT40 TDP1 CPT 16.4µM
Cc1ccc(CNC(=O)c2cc(-c3ccccc3)n(Cc3cc(C)no3)n2)cc1	DT40 TDP1 no CPT inconclusive, DT40 TDP1 CPT 21µM
CC1(c2ccc(OC(F)F)cc2)NC(=O)N(CC(=O)Nc2ccc(N3CCCCC3)cc2)C1=O (centres undefined)	DT40 TDP1 no CPT inconclusive, DT40 TDP1 CPT inconclusive (no result: TDP1 inh)
Cc1cc2c(cc1Cl)C(c1ccccc1C)CC(=O)O2 (centres undefined)	none (no result: ClpP mod, DT40 TDP1 no CPT, DT40 TDP1 CPT)
CCN(C(=O)c1cn(-c2cccc(OC)c2)c(=O)c2ccccc12)c1ccccc1C	DT40 TDP1 no CPT inconclusive, DT40 TDP1 CPT inconclusive

Screening data (PubChem BioAssay)
